High-throughput results as filed in PubChem.
Shiga toxin inh = A qHTS for Small Molecule Inhibitors of Shiga Toxin; Vero cells, Shiga toxin protein synthesis inhibition reporter; inhibition, % at 38.7 µM; 9.2% of 290,000 active; AID 2315, 2010; in the data active = inhibition mostly above about 28%, no sharp cut-off; inactive = mostly below about 43%
NS1 inh = qHTS Assay for Inhibitors of Influenza NS1 Protein Function. 0.4% of 270,000 active. Potency, µM (titrated, usually from 46.1 µM); calls by dose curve; note: actives are rising curves; nearly all actives have a fitted effect of over 50% in size
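In this qHTS, NS1 from influenza A is expressed in budding yeast, where it slows growth. Cells are switched from glucose to 2% galactose medium (pH 6.0, -URA), treated with compound, and growth recovery is read at OD600.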
AmpC no deterg = qHTS Inhibitors of AmpC Beta-Lactamase (assay without detergent). P00811. AmpC nitrocefin hydrolysis, absorbance 480 nm, 0.0001% Triton. Potency, µM (series often up to 57.1 µM), most hits filed as inhibitors. 0.52% of 330,000 active. AID 485341, 2010; note: nearly all actives have a fitted effect of over 20% in size
Target sequence (P00811 whole entry, looked up): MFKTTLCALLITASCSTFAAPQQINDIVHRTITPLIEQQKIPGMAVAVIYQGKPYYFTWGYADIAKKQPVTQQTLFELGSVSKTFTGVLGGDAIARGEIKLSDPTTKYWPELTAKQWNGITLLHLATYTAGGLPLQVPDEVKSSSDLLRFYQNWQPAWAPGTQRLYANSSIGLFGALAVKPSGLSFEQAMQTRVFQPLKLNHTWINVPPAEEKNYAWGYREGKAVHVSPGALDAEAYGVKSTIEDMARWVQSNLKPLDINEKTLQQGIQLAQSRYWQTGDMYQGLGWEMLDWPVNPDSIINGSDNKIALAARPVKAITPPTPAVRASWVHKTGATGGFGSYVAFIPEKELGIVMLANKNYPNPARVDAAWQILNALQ
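AmpC (5.3 nM in the dispensed reagent) in 20 mM phosphate pH 7.0 with 0.01% (detergent screen) or 0.0001% Triton X-100 was preincubated with compounds for 15 min at room temperature. Nitrocefin was then added from an 800 uM solution, and hydrolysis was followed at 480 nm.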
AmpC detergent = qHTS Inhibitors of AmpC Beta-Lactamase (assay with detergent) | P00811 | Potency, µM (series often up to 114 µM), usual class: inhibitors | AmpC hydrolysis of nitrocefin, absorbance 480 nm, 0.01% Triton | 0.041% of 370,000 active; note: nearly all actives have a fitted effect of over 25% in size
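AmpC (5.3 nM in the dispensed reagent) in 20 mM phosphate pH 7.0 with 0.01% (detergent screen) or 0.0001% Triton X-100 was preincubated with compounds for 15 min at room temperature. Nitrocefin was then added from an 800 uM solution, and hydrolysis was followed at 480 nm.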
Cycloheximide cs = Cycloheximide Counterscreen for Small Molecule Inhibitors of Shiga Toxin; cell reporter, cycloheximide protein synthesis inhibition counterscreen; max response, %; 12% of 300,000 active; in the data active = max response mostly above about 13%, no sharp cut-off; inactive = mostly below about 14%; note: read at 38.3 µM for the half of the compounds with a filed dose
Hits are given with their value; – = inactive; ? = inconclusive; · = no result shown; + = active, no number; [ ] = dose if it differs, or a comment. Only a selection was taken, and hits are over-represented in it overall. Unless noted, calls come from the whole dose curve; as a rule, active = well fitted curve in the direction sought with a large enough effect; inconclusive = small, poorly fitted or top-dose-only effect, or another doubt; inactive = no such curve, though single readings can be large; an effect the other way counts as inactive or inconclusive.

SMILES | Shiga toxin inh | NS1 inh | AmpC no deterg | AmpC detergent | Cycloheximide cs
CCn1nc(C)c([N+](=O)[O-])c1C(=O)NNC(=O)c1ccc(Cl)cc1 | – | – | – | – | –
Cc1cccc(OCCn2c(-c3ccco3)nc3ccccc32)c1 | – | – | – | – | 26
CCOC(=O)/C=c1\s/c(=C\c2ccc(-c3ccccc3)cc2)c(=O)n1CC(=O)NCc1ccc2c(c1)OCO2 | – | 11.2µM | ? | – | –
Cc1ccc(/C=C2/NC(=O)[C@H](C)NC2=O)cc1 | – | – | – | – | 14.9
Cc1c(Cl)cnc(NC(=O)COC(=O)c2cccc(S(=O)(=O)N3CCc4ccccc4C3)c2)c1Cl | – | – | – | – | –
CCCCOc1ccc(CSc2nncn2N)cc1 | 65 | – | – | – | 31
O=C(Nc1nnc(-c2ccncc2)o1)c1ccc2ccccc2c1 | – | – | – | – | –
Cc1nn(Cc2c(Cl)cccc2Cl)c(Cl)c1/C=N/NC(=O)c1cccnc1 | 41 | – | – | ? | 16
Cn1cccc1-c1nc2ccc(NC(=O)c3ccccc3)cc2[nH]1 | 36 | – | – | – | 20
N#C/C(=C\c1cc(Cl)c(OCc2ccc(Cl)cc2)c(Cl)c1)C(N)=O | 52.7 | – | – | – | 29.8
CS(=O)(=O)N(CC(=O)N1CCN(c2ccc(F)cc2)CC1)c1ccc(F)c(Cl)c1 | – | – | – | – | –
CCOC(=O)C1=C(C)Nc2ccccc2S1 | 31 | – | – | – | 23
Cn1nnnc1SCC(=O)c1ccc2c(c1)OCCO2 | 97 | – | – | – | 38
N#Cc1ccccc1CSc1nnc(-c2ccncc2)o1 | 49.1 | – | – | – | 33.8
O=C1/C(=C/c2ccc(O)c(O)c2)Oc2ccccc21 | 77 | · | · | · | 35
Cc1csc2nc(CNC(=O)c3ccco3)cn12 | 56.4 | – | – | – | 35.1
CCN(CC)C(=O)COc1ccc(/C(C)=N/Nc2ncc(Cl)cc2Cl)cc1 | 66 | – | – | – | 28
COC(=O)c1ccccc1NC(=O)/C=C/C(=O)O | – | – | – | ? | –
O=C(COc1ccc(Cl)cc1)N(Cc1ccccc1)c1nc(-c2ccccc2)cs1 | – | – | – | – | –
CN1CCN(CCOCCOc2ccc(Br)cc2Cl)CC1 | – | – | – | – | –
O=C(Nc1ccc2oc(-c3ccccc3)nc2c1)C1CCCO1 (stereo unspecified) | 66.5 | – | – | ? | 45.3
CC1=CC(C)(C)Nc2ccc(OC(=O)CN3C(=O)c4cccc5cccc(c45)C3=O)cc21 | – | ? | – | – | –
CCOc1ccccc1OCCCCn1c(-c2ccc(Cl)cc2)nc2ccccc2c1=O | · | · | · | – | ·
CCOc1ccc(NC(=S)Nc2ccc(OC)cc2)cc1 | – | – | – | – | –
CCC(=O)Nc1ncnc2ncn(C(=O)CC)c12 | · | – | · | · | ·
SMILES | Shiga toxin inh | NS1 inh | AmpC no deterg | AmpC detergent | Cycloheximide cs
CCN(CC)c1ccc(/C=C(\C#N)C(N)=O)cc1 | – | – | – | – | 29
O=C(NCc1cccnc1)[C@@H]1[C@@H](C(=O)O)[C@H]2CC[C@@H]1O2 | · | – | · | · | ·
COc1cc(C=O)ccc1OC(=O)c1ccc(C(C)C)cc1 | – | – | – | – | 35
Nc1ccc(N2CCN(C(=O)c3ccco3)CC2)cc1 | – | – | – | – | –
N#Cc1cccc(-c2nnc(SCc3ccccc3C#N)o2)c1 | 89.0 | – | – | – | 45.8
COCCCNC(=O)c1cccn2c(=O)c3cc4ccccc4cc3nc12 | 83.9 | – | – | ? | 69.1
CC(C)c1ccc(NC2CCCN(C(=O)c3ccsc3)C2)cc1 (stereo unspecified) | – | – | – | – | –
O=C(Cc1cccs1)Nc1nc2ccccc2s1 | 111 | – | – | – | 30
O=C(N/N=C/c1cccnc1)c1ccco1 | 66 | – | – | – | 26
COc1ccc(-c2csc(CCN3N=C(C)CC3=O)n2)cc1 | – | – | – | – | –
CC(C)c1ccc(-c2nnc(SCC(=O)NC3CC3)n2C)cc1 | 37.0 | – | – | ? | 12.6
COc1ccc(C)cc1NC(=O)N1CCCc2ccccc21 | 75 | – | – | – | 23
O=C(COc1ccc(C(=O)c2ccccc2)cc1)NC1CCCCCC1 | – | – | – | – | –
CC(C)OCCCNC(=O)c1cn(C)c2ccc(S(=O)(=O)N3CCCC3)cc2c1=O | – | – | – | – | –
CCn1c(COc2ccccc2OC)nc2ccccc21 | – | – | – | ? | 13
Oc1cccc2c(NC(=S)Nc3ccc(OC(F)F)cc3)cccc12 | 88 | – | – | – | 74
